Experimental data as given in PubChem BioAssay AID463173 (ICCB-Longwood Screening Facility, Harvard Medical School, 2010).
Hit rate of the full screen: of about 52,000 compounds, about 4,300 (8.3%) were called active. This excerpt belongs to a sample that is enriched for actives. Values without a mark were called inactive. Rule as the data show it: active = survival mostly below about 52% (no sharp cut-off); inactive = mostly above about 56%.

What follows are compounds tested on DeltatarO mutant (assay: S. aureus survival, RN4220 and DeltatarO strains – OD600, teichoic acid synthesis inhibitors, primary screen (AID 463173)). Conditions: S. aureus RN4220 wild type/DeltatarO growth, OD600, 18 h, stronger effect = lower value, screened at 18.75 µg/mL (by protocol).

Row | Compound | survival
1 | Cc1ccc2nc(N3CCN(c4ccc(F)cc4)CC3)c3nnnn3c2c1 | 55%
2 | COc1ccc(C)cc1NC(=O)C(Cc1ccccc1)NS(=O)(=O)c1cccs1 (centres undefined) | 84%
3 | CC(=O)Nc1ccccc1-c1nc2ccccc2n(CC(=O)c2ccc(C)c(C)c2)c1=O | 104%
4 | O=C(NCc1ccccc1)c1ccc2c(c1)N(Cc1cccc(Cl)c1)C(=O)c1ccccc1S2(=O)=O | 93%
5 | Cc1nc(Oc2ccccc2C)c2oc3ccccc3c2n1 | 101%
6 | CC1CCN(C(=O)Cn2cc(SCc3ccccc3)c3ccccc32)CC1 | 46%
7 | O=C(NCc1ccccc1Cl)c1c2c(nc3ccccc13)C(=O)N(C1CCCCC1)C2 | 92%
8 | Cc1nc2cccnc2n1-c1cccc(C(=O)NCCN(C)C)c1 | 74%
9 | COc1c(C)cc(NS(=O)(=O)c2ccc3c(c2)OCCO3)cc1C | 72%
10 | O=C(CN(c1cc(C(F)(F)F)ccc1Cl)S(=O)(=O)c1ccccc1)NCCc1ccccc1 | 66%
11 | COC(=O)c1c(NC(=O)c2nc(SCc3ccccc3C)ncc2Cl)sc2c1CCCC2 | 111%
12 | NC(=O)c1c(NC(=O)c2noc3c2CCCC3)sc2c1CCCC2 | 40% (active)
13 | COc1ccc(C2CC(=O)c3cnc4c(-c5ccc(F)cc5)c(C)nn4c3C2)cc1OC (centres undefined) | 80%
14 | COc1cc(NC(=O)Cn2nc(Cc3cccnc3)c3ccccc3c2=O)cc(OC)c1OC | 71%
15 | CCOc1ccc(-n2c(CC)nc3c(cnn3-c3ccc(Cl)cc3)c2=O)cc1 | 46%
16 | CCOC(=O)c1ccc(N2C(=O)c3[nH]nc(-c4ccccc4)c3C2c2ccc(C(C)C)cc2)cc1 (centres undefined) | 105%
17 | Cc1ccc(S(=O)(=O)CCC(=O)N2CCN(c3nc4c(C)c(Cl)ccc4s3)CC2)cc1 | 72%
18 | Cc1nc2c(-c3ccccc3)c(C)[nH]n2c(=O)c1Cc1ccc(C(C)C)cc1 | 11% (active)
19 | CCOC(=O)CSc1ncnc2c1c(-c1ccccc1)cn2-c1ccc(OC)cc1 | 60%
20 | Cc1ccc(-c2noc(-c3ccc(N4CCC(C)CC4)c([N+](=O)[O-])c3)n2)cc1 | 85%
21 | CCc1ccc(-c2[nH]nc3nc(-c4ccc(OC)cc4)cc(C(=O)NCCc4ccc(OC)c(OC)c4)c23)cc1 | 81%
22 | Cc1ccc(CN2CCC(CNC(=O)Nc3cccc(C)c3C)C2)cc1 (centres undefined) | 112%
23 | CCOc1ccc(-c2c(C)nn3c(C)c(C(=O)NCc4cccc(OC)c4)cnc23)cc1OCC | 77%
24 | Cc1cc(C)c2oc(-c3cccc(NC(=O)c4cc5ccccc5o4)c3)nc2c1 | 36% (active)

Row | Compound | survival
25 | CCn1c(=O)c(=O)n(CC)c2cc(N3CCCCC3)c(NC(=O)c3cccc(OC)c3)cc21 | 85%
26 | Cc1cccc2nc(-c3ccc(N(C)C)cc3)c(Nc3ccc4c(c3)OCO4)n12 | 102%
27 | Cc1ccc(S(=O)(=O)Nc2ccc3nc(-c4ccc(F)cc4)oc3c2)cc1 | 11% (active)
28 | Cc1oc2ncnc(N3CCOCC3)c2c1C(=O)NCCc1ccccc1 | 89%
29 | CC(C)c1ccc(Nc2c(-c3ccco3)nc3ccccn23)cc1 | 42%
30 | Cc1ccc(-c2nnc(Nc3ccc(Cl)c(Cl)c3)c3ccccc23)cc1S(=O)(=O)NCCO | 79%
31 | Cc1cc(C)c2c(=O)c3c(oc2c1)C(=O)N(Cc1ccc(F)cc1)C3c1cccc(O)c1 (centres undefined) | 52% (active)
32 | O=C(Nc1cccc2cccnc12)c1cccc2ccccc12 | 1% (active)
33 | CCOc1ccc(Nc2nc3c(S(=O)(=O)c4ccc(CC)cc4)nnn3c3ccc(Cl)cc23)cc1 | 104%
34 | Cc1ccc(-n2cnc3cc(C(=O)NCc4ccccc4Cl)ccc32)c(C)c1 | 37% (active)
35 | O=C(CCCSc1nc(-c2ccco2)cc(C(F)(F)F)n1)NC1CCCCC1 | 86%
36 | COc1ccccc1CNC(=O)C1CCN(c2nc3ccc(Cl)cc3[nH]2)CC1 | 25% (active)
37 | O=C(CCSCCc1ccccn1)Nc1ccc(Cl)cc1 | 47% (active)
38 | COc1ccc(OCc2nc3ccccc3n2Cc2ccccc2Cl)cc1 | 39% (active)
39 | Cc1cc(C)cc(OCC(=O)Nc2nc(-c3ccc(F)cc3)ns2)c1 | 89%
40 | CCOc1ccc(CCNC(=O)C2CCN(C(=O)N3CC(CC)Oc4ccc(C)cc43)CC2)cc1 (centres undefined) | 63%
41 | Cc1cccc(NC(=O)Cn2c(C(F)(F)F)nc3ccccc32)c1C | 31% (active)
42 | Cc1cccc(NC(=O)Cn2c(SCC(=O)NCc3ccccc3)nc3ccccc32)c1C | 119%
43 | Cc1ccc(CSc2nc3cccnc3n2Cc2ccc(C(=O)NCCc3cccs3)cc2)cc1 | 135%
44 | COc1ccccc1C(=O)Nc1ccc(OCc2cc(=O)n3ccc(C)cc3n2)cc1 | 89%
45 | CCCCCOc1ccc(Cn2c(=O)oc3ccccc32)cc1 | 124%
46 | Cc1ccccc1C(=O)N1CCCCC1CCN1CCCCC1 (centres undefined) | 80%
47 | CCN(Cc1ccccc1)c1ncnc2c1nnn2C | 57%
48 | COc1cc(OC)c(C2C=C(c3ccc(C)cc3)Nc3c(C(=O)Nc4ccccc4)cnn32)cc1OC (centres undefined) | 48%

Row | Compound | survival
49 | CCOc1ccc(NC(=O)c2cc(=O)c3cc(CC)ccc3o2)cc1 | 57%
50 | COc1ccc(S(=O)(=O)N(CCc2ccccc2)CC(=O)Nc2cc(C)cc(C)c2)cc1OC | 54%
51 | CCOc1ccccc1NC(=O)CN(CCc1ccccc1)S(=O)(=O)c1ccc(C)cc1 | 106%
52 | Cc1nn(C)c2c1c(C(F)(F)F)cc(=O)n2CC(=O)NCCC(C)C | 95%
53 | Cc1oc(-c2cccc(Cl)c2)nc1CN1CCCC(C(=O)NCCc2ccc(Cl)cc2)C1 (centres undefined) | -6% (active)
54 | CCOC(=O)C1CCN(C(=O)c2ccc3c(c2)sc2nc(-c4ccc(OCC)cc4)cn23)CC1 | 69%
55 | Cc1ccc(C)c(NS(=O)(=O)c2ccc3oc(=O)c4ncn(C)c4c3c2)c1 | 82%
56 | Cc1cccc(C(=O)Nc2ccc3oc(-c4ccncc4)nc3c2)c1 | 62%
57 | CN(Cc1ccccc1)S(=O)(=O)c1nnc(NC(=O)c2cccc(Cl)c2)s1 | 1% (active)
58 | Nc1nonc1-c1nc2ccccc2n1CC(=O)Nc1cccc(Cl)c1Cl | 66%
59 | CC(C)CSc1oc(-c2ccco2)nc1S(=O)(=O)c1ccc(Br)cc1 | 33% (active)
60 | COc1ccc(CCNC(=O)c2cnn(-c3cccc(C)c3)c2C2CCN(C(=O)OC(C)(C)C)CC2)cc1OC | 67%
61 | O=C(CN1c2ccc(Br)cc2-c2ccccc2S1(=O)=O)N1CCCCC1 | 91%
62 | Cc1ccc(-n2ncc(C(=O)NCCCN3CCN(C)CC3)c2C2CCN(C(=O)OC(C)(C)C)CC2)c(C)c1 | 105%
63 | COc1ccccc1NC(=O)CN1C(=O)CC(c2ccc(C)c(C)c2)=Nc2ccccc21 | 84%
64 | CCC1CCCCN1S(=O)(=O)c1ccc(NC(=O)c2cc(=O)c3c(C)cc(C)cc3o2)cc1 (centres undefined) | 45%
65 | Cc1ccc(Nc2c(-c3ccc(O)cc3)nc3cccc(C)n23)cc1 | 84%
66 | Cc1cc(N2CCN(C)CC2)nc2ccc(NC(=O)Nc3ccccc3Br)cc12 | 84%
67 | Cc1cccc(Cn2cccc2CNS(=O)(=O)c2ccc(Br)cc2)c1 | 76%
68 | CCc1ccc(NC(=O)C(=O)NCC(c2cccnc2)N2CCOCC2)cc1 (centres undefined) | 89%
69 | O=C1CS(=O)(=O)C2(C(=O)N(Cc3ccc(F)cc3)c3ccccc32)N1c1cccc(C(F)(F)F)c1 (centres undefined) | 124%
70 | COc1ccc(OC)c(CNC(=O)c2cnc(N(C)C)nc2)c1 | 71%
71 | COc1cccc(-n2cc(C(=O)Nc3cc(C)c(Cl)cc3OC)c3ccccc3c2=O)c1 | 56%
72 | CCOc1cc(CNC(=O)c2ccc3c(c2)NC(=O)C2CCCCN32)cc(OCC)c1OCC (centres undefined) | 107%

Row | Compound | survival
73 | O=C(c1ccc2c(=O)n(CCc3ccccc3)c(=O)[nH]c2c1)N1CCN(c2ccc(F)cc2)CC1 | 111%
74 | Cc1ccc(Cl)cc1N1CCN(C(=O)COCc2cc(-c3ccc4c(c3)OCO4)on2)CC1 | 95%
75 | Cc1cccc(NC(=O)c2ccccc2)n1 | 93%
76 | COc1ccccc1CNC(=O)Cn1c(=O)ccc2cc(S(=O)(=O)N3CCCC3)ccc21 | 69%
77 | CCCCCOc1ccc(NC(=O)Cc2csc(C)n2)cc1 | 44%
78 | Cc1ccc(NC(=O)C(Cc2ccccc2)NS(=O)(=O)c2ccc3c(c2)c(=O)n(C)c(=O)n3C)cc1 (centres undefined) | 64%
79 | O=C(Nc1ccc(OC(F)(F)F)cc1)C1CCCN(S(=O)(=O)c2cccc3nonc23)C1 (centres undefined) | 96%
80 | CCC1CN(C(=O)NCc2ccc(F)cc2)c2cc(C)ccc2O1 (centres undefined) | 52%
81 | COc1cccc(CC(=O)Nc2ccc3nc(N4CCC(C)CC4)cc(C)c3c2)c1 | 49%
82 | Cc1c(Cl)cccc1NC(=O)CN(CCc1ccccc1)S(=O)(=O)c1ccccc1 | 49%
83 | COc1cccc(NC(=O)CCc2c(C)nc3nc(CNC(=O)c4cccc(F)c4)nn3c2C)c1 | 76%
84 | C=CCc1ccccc1OCCSc1nc(-c2ccccc2F)nc2cc(=O)[nH]n12 | 99%
85 | Cc1ccc(N2CCN(C(=O)NCc3noc4ccc(C)cc34)CC2)c(C)c1 | 54%
86 | Cc1nc2sccn2c1-c1csc(Nc2cccc(Cl)c2C)n1 | 15% (active)
87 | O=C(Cn1cnc2onc(-c3ccc(F)cc3)c2c1=O)N1CCN(c2ccccc2F)CC1 | 76%
88 | COc1ccc(CCNC(=O)c2nc(SCc3ccc(C)cc3)ncc2Cl)cc1OC | 65%
89 | CCOc1ccc(NC(=O)CSc2nc3c(oc4ccccc43)c(=O)n2CCOC)cc1 | 74%
90 | COc1ccc(Cn2c(=O)c3oc4ccccc4c3n(Cc3cccc(C(F)(F)F)c3)c2=O)cc1 | 73%
91 | CCOc1ccc(Nc2oc(/C=C/c3ccc(OC)c(OC)c3)nc2C#N)cc1 | 55% (active)
92 | CC1CCN(c2nc3nonc3nc2Nc2ccc(F)cc2)CC1 | 78%
93 | O=C(CSc1oc(-c2ccccc2)nc1S(=O)(=O)c1ccc(Cl)cc1)c1ccccc1 | 44% (active)
94 | CCC1CN(C(=O)N2CCC(C(=O)N3CCN(c4cc(C)ccc4C)CC3)CC2)c2ccccc2O1 (centres undefined) | 36% (active)
